Source: PubChem BioAssay (NCATS)
Records with an inconclusive call do not appear. Entries that show only a call come without a potency. Unmarked numbers belong to inactive results. Activity calls are given as the source filed them. Calls come from the whole dose curve; as a rule, active = well fitted curve in the direction sought with a large enough effect; inconclusive = small, poorly fitted or top-dose-only effect, or another doubt; inactive = no such curve, though single readings can be large; an effect the other way counts as inactive or inconclusive.

What was measured:
[1] = biological target: Calcium and integrin-binding protein 1 (Homo sapiens) (UniProt Q99828); assay: Primary qHTS for Identification of Calcium Integrin Binding Protein 1 (CIB1) Competitor (AID 1508620); details: CIB1-GST / FITC-alphaIIb peptide fluorescence polarization; series mostly up to 114 µM;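 note: GST tagged CIB1 binding a fluorescein labelled alphaIIb integrin peptide tracer; top concentration of the series differs between compounds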
Chain of Calcium and integrin-binding protein 1 (Homo sapiens) (Q99828 whole entry, looked up): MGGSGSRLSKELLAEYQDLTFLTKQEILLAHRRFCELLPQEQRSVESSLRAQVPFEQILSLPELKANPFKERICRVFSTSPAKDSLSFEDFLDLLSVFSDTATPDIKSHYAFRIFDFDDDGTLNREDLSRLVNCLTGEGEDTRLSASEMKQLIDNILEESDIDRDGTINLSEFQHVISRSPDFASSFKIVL
Procedure, shortened: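 CIB1-GST (1 uM final) and compound incubated 15 min at room temperature before adding FITC-alphaIIb peptide tracer (100 nM final). Competition for binding read by fluorescence polarization (ex 480, em 540) after another 15 min at room temperature.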

[2] = Primary qHTS for inhibitors of nuclear receptor binding SET domain protein 2 (NSD2) in an isogenic RCH-ACV NSD2 p.E1099K mutant (9B) (AID 1645876); details: RCH-ACV NSD2 E1099K (9B) viability, CellTiter-Glo, 72 h; series mostly up to 44.9 µM; note: nearly all actives have a fitted effect of over 70% in size; note: potency is the fitted concentration of half-maximal effect
[3] = Primary qHTS for inhibitors of nuclear receptor binding SET domain protein 2 (NSD2) in an RCH-ACV wild type WT cells (2C) (AID 1645877); details: RCH-ACV (leukaemia line) NSD2 WT (2C) viability, CellTiter-Glo, 72 h; series mostly up to 44.9 µM; note: nearly all actives have a fitted effect of over 70% in size; note: potency is the fitted concentration of half-maximal effect

Row | SMILES | Potency [1] | outcome [2] | outcome [3] | Potency [2] | Potency [3]
1 | CC(=O)O[C@H]1[C@H](O[C@H]2[C@@H]3C=CO[C@@H](O[C@@H]4O[C@H](CO)[C@@H](O)[C@H](O)[C@H]4O)[C@@H]3[C@@]3(CO)O[C@@H]23)O[C@@H](C)[C@H](OC(=O)/C=C/c2ccccc2)[C@H]1OC(=O)/C=C/c1ccccc1 | inactive | inactive [at 9.23 µM] | inactive [at 9.23 µM] |  | 
2 | CC(O)/C=C/C1C(C)C(O[C@@H]2O[C@H](CO)[C@@H](O)[C@H](O)[C@H]2O)C(O)CC1(C)C (some centres not stated) | inactive |  |  | inactive | inactive
3 | CC1(C)CC2C(O)c3cocc3CC(C)(O)C2C1 (configuration not stated) | inactive |  |  | inactive | inactive
4 | C=CC1(C)C=C2CCC3C(C)(C)C(O[C@@H]4O[C@@H](CO)[C@H](O)[C@H]4O)CCC3(C)C2CC1O[C@@H]1O[C@H](C)[C@H](O)[C@H](O)[C@H]1O (some centres not stated) | inactive |  |  | inactive | inactive
5 | O=C1NC(Cc2c[nH]c3ccccc23)C(=O)NC1Cc1c[nH]c2ccccc12 (configuration not stated) | inactive |  |  | inactive | inactive
6 | CC(O)/C=C/C1OC(=O)CC1Nc1ccc(C(=O)O)cc1 (configuration not stated) | inactive |  |  | inactive | inactive
7 | C=C(C(=O)O)[C@H]1C[C@]2(C)[C@@H](O)CC[C@]23O[C@H]1C[C@@H]3C | inactive |  |  | inactive | inactive
8 | C=C[C@]1(C)C=C2CCC3C(C)(CCC[C@@]3(C)C(=O)O)C2CC1 (some centres not stated) | inactive |  |  | inactive | inactive
9 | C=C[C@H]1[C@H](O[C@@H]2O[C@H](CO)[C@@H](O)[C@H](O)[C@H]2O)OC=C(C(=O)OC)[C@H]1C[C@@H]1c2cc(O)c(O)cc2CCN1C(C)=O | inactive |  |  | inactive | inactive
10 | CC(C)c1ccc2c(c1)C(=O)CC1[C@@](C)(C(=O)O)CCC[C@]21C (some centres not stated) | inactive |  |  | inactive | inactive
11 | CC1(C)CC[C@]2(C(=O)O[C@@H]3O[C@H](CO)[C@@H](O)[C@H](O)[C@H]3O)CC[C@]3(C)C(=CCC4[C@@]5(C)C[C@@H](O)[C@H](O)[C@](C)(C=O)C5CC[C@]43C)[C@@H]2[C@@H]1O (some centres not stated) | inactive |  |  | inactive | inactive
12 | C[C@@H]1C(=O)O[C@H]2C[C@]34[C@H]5C[C@@H](C(C)(C)C)[C@]36[C@@H](OC(=O)[C@H]6O)O[C@]4(C(=O)O5)[C@]21O | inactive |  |  | inactive | inactive
13 | CC1CCC2(OC1)OC1CC3C4CC=C5CC(O)CC(O[C@@H]6OC[C@@H](O)[C@H](O)[C@H]6O)C5(C)C4CCC3(C)C1(O)C2C (some centres not stated) | inactive |  |  | inactive | inactive
14 | C=CC(C)(C)c1[nH]c2ccccc2c1C[C@@H]1NC(=O)[C@H](Cc2c[nH]c3ccccc23)NC1=O | inactive |  |  | inactive | inactive
15 | C=CCC1=C[C@]2(OC)[C@H](C)[C@@H](c3ccc(O)c(OC)c3)O[C@]2(OC)CC1=O | inactive |  |  | inactive | inactive
16 | N#C[C@@H]1C[C@H](F)CN1C(=O)CNC1[C@H]2CN(C(=O)c3ccc(F)cc3)C[C@@H]12 (some centres not stated) | inactive |  |  | inactive | inactive
17 | C[C@@H]1O[C@@H](O[C@H]2[C@@H]3C=CO[C@@H](O[C@@H]4O[C@H](CO)[C@@H](O)[C@H](O)[C@H]4O)[C@@H]3[C@@]3(CO)O[C@@H]23)[C@H](OC(=O)/C=C/c2ccc(O)c(O)c2)[C@H](O)[C@H]1O | inactive |  |  | inactive | inactive
18 | CN[C@@H]1[C@H](O[C@H]2[C@H](O[C@@H]3[C@@H](O)[C@H](O)[C@@H](N=C(N)N)[C@H](O)[C@H]3N=C(N)N)O[C@@H](C)[C@]2(O)C=O)O[C@@H](CO)[C@H](O)[C@H]1O | inactive |  |  | inactive | inactive
19 | Cn1cncc1C(N)(c1ccc(Cl)cc1)c1ccc2c(c1)c(-c1cccc(Cl)c1)cc(=O)n2C (configuration not stated) | inactive |  |  | 4170 nM (active) | 833 nM (active)
20 | COC(=O)CC(O)C1OC(c2ccccc2)C(O)C1O (configuration not stated) | inactive |  |  | inactive | inactive
21 | CC(C(O)/C=C/C(C)(C)O)C1CCC2(C)C3C(=O)C=C4C(CCC(O)C4(C)C)C3(C)CCC12C (configuration not stated) | inactive |  |  | inactive | inactive
22 | CC1=CC(=O)CC2C1(O)CCC(C)C21CC(c2ccoc2)OC1=O (configuration not stated) | inactive |  |  | inactive | inactive
23 | C=CC(C)(C)c1[nH]c2cc3c(cc2c1CC1NC(=O)C2CCCN2C1=O)C=CC(C)(C)O3 (configuration not stated) | inactive |  |  | inactive | inactive
24 | CC12CCC3c4ccc(OC5OC(C(=O)O)C(O)C(O)C5O)cc4CCC3C1CCC2O (configuration not stated) | inactive |  |  | inactive | inactive
